# Where “and” joins values, the source holds several entries; their conditions need not be identical. Equal entries are not always repeated.
# Key:
# [1] = target: Sphingosine kinase 1 (Homo sapiens) (UniProt Q9NYA1); conditions: at 1 µM;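 further: mean SPHK1 inhibition value reported from the GSK PKIS kinase panel screen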
# [2] = target: T1, Sphingosine kinase 2 (Homo sapiens) (UniProt Q9NRA0); conditions: at 0.1 µM
# T1 sequence (whole entry): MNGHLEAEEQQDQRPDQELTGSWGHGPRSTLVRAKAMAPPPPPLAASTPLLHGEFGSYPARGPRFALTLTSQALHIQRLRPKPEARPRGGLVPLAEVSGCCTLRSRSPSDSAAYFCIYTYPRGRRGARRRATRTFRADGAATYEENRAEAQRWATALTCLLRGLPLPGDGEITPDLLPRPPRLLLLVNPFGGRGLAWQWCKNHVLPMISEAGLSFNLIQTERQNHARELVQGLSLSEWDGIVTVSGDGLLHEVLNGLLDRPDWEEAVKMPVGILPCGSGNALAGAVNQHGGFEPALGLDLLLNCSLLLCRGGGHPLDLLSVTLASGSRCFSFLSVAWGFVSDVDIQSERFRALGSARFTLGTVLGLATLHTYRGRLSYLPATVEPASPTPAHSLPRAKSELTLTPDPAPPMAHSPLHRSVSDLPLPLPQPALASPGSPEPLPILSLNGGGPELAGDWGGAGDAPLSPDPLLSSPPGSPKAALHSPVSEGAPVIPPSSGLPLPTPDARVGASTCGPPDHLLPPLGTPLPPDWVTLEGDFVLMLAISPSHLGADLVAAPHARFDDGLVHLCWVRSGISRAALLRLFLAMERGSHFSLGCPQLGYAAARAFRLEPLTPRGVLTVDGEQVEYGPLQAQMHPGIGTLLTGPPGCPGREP
# [3] = target: T1, Sphingosine kinase 2 (Homo sapiens); conditions: at 1 µM
# [4] = target: Casein kinase II subunit alpha (Homo sapiens) (UniProt P68400); conditions: at 0.1 µM
# [5] = target: Casein kinase II subunit alpha (Homo sapiens) (UniProt P68400); conditions: at 1 µM
# [6] = target: T2, Inhibitor of nuclear factor kappa-B kinase subunit alpha (Homo sapiens) (UniProt O15111); conditions: at 0.1 µM
# T2 sequence (whole entry): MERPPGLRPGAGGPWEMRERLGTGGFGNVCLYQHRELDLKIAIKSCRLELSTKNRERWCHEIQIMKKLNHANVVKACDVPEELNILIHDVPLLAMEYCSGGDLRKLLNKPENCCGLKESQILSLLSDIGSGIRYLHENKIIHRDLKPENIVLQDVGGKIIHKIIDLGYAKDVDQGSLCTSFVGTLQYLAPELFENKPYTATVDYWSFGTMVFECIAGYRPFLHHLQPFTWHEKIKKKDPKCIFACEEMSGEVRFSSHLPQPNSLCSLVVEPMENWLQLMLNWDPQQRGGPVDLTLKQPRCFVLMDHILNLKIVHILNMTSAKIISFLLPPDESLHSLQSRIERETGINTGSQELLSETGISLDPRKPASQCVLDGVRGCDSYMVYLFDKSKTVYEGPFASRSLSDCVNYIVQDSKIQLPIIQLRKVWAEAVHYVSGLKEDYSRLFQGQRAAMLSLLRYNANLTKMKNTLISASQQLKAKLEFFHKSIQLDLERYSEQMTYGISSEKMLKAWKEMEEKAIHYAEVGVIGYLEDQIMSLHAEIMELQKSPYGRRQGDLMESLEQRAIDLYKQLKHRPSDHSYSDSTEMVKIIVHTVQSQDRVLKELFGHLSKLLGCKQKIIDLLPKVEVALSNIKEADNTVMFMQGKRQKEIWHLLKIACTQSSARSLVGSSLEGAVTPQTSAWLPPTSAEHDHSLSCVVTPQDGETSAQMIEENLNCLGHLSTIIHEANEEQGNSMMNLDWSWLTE
# [7] = target: T2, Inhibitor of nuclear factor kappa-B kinase subunit alpha (Homo sapiens); conditions: at 1 µM
# [8] = target: T3, Inhibitor of nuclear factor kappa-B kinase subunit beta (Homo sapiens) (UniProt O14920); conditions: at 0.1 µM
# T3 sequence (whole entry): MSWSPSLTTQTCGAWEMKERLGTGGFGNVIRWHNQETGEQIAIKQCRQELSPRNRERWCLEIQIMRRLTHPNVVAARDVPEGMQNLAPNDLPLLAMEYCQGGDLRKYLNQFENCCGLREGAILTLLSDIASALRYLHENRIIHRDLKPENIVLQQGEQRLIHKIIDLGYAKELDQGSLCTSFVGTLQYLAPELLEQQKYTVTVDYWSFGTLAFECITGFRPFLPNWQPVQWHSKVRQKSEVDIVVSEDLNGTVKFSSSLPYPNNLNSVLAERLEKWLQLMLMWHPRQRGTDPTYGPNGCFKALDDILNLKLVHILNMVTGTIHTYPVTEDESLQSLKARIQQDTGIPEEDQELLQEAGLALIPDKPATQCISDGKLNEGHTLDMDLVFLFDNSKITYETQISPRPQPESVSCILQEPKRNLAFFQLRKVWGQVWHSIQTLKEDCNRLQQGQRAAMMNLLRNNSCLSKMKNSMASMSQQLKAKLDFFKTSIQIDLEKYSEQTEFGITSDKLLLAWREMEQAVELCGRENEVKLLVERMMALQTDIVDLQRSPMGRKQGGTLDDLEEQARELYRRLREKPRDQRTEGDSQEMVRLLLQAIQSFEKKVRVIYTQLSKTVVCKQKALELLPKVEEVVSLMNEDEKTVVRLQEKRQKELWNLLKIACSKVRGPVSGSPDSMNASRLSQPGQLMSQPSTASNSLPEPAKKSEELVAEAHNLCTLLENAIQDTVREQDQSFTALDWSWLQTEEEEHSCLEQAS
# [9] = target: T3, Inhibitor of nuclear factor kappa-B kinase subunit beta (Homo sapiens); conditions: at 1 µM
# [10] = target: T4, Inhibitor of nuclear factor kappa-B kinase subunit epsilon (Homo sapiens) (UniProt Q14164); conditions: at 0.1 µM;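 further: mean inhibition of IKKε reported, from the GSK PKIS dataset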
# T4 sequence (whole entry): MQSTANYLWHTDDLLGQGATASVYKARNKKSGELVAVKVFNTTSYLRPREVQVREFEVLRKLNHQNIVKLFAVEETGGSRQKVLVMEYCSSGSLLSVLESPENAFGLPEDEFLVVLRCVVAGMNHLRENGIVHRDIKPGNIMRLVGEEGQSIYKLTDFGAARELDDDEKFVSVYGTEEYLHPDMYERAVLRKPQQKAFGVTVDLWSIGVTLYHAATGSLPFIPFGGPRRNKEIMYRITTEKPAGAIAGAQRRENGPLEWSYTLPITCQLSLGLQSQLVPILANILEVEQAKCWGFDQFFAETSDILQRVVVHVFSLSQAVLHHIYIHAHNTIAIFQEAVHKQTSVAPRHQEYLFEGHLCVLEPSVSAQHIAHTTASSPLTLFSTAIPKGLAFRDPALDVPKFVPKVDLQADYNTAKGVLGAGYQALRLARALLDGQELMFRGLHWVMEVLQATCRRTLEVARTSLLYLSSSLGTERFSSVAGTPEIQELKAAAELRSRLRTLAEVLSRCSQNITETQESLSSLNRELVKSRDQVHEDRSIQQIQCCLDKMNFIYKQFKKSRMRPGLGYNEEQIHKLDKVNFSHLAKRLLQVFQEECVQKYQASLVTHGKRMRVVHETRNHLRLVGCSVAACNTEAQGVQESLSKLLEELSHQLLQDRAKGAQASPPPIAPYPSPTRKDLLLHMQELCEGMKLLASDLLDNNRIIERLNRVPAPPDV
# Chain of Sphingosine kinase 1 (Homo sapiens) (Q9NYA1 whole entry): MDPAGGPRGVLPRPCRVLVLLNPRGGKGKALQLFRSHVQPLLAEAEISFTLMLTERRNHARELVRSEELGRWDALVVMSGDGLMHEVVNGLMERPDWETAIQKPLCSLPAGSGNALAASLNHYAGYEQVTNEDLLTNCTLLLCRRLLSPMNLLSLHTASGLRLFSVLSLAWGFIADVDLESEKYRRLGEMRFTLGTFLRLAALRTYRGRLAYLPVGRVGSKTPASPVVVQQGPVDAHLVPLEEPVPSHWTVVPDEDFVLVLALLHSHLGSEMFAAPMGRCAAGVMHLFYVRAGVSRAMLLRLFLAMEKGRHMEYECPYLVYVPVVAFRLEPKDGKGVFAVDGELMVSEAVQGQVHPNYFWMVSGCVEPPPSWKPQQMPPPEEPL
# Chain of Casein kinase II subunit alpha (Homo sapiens) (P68400 whole entry, looked up): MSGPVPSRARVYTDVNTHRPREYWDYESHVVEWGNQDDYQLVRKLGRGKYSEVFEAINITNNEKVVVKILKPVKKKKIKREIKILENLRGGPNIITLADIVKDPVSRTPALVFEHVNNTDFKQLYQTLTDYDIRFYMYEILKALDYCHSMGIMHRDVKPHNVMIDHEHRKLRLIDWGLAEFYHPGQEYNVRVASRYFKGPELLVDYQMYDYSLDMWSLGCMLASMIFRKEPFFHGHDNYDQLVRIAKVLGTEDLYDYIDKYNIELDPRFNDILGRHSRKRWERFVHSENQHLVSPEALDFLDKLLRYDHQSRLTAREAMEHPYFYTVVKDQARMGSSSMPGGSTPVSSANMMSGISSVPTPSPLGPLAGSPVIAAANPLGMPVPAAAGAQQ
SMILES,inhibition [1],inhibition [2],inhibition [3],inhibition [4],inhibition [5],inhibition [6],inhibition [7],inhibition [8],inhibition [9],inhibition [10]
Fc1cccc(COc2ccc(Nc3ncncc3C#Cc3ccccc3)cc2Cl)c1,-2.79%,-1.37%,0.98%,4.56%,11.3%,6.1%,4.54%,8.5%,9.35%,7.72%
CCN1CCC(C(=O)Nc2n[nH]c3nnc(-c4cccc(F)c4F)cc23)CC1,4.91%,-2.69%,-1.5%,5.2%,-0.24%,-3.04%,3.59%,-4.76%,-2.63%,-2.1%
CS(=O)(=O)CCNCc1ccc(-c2ccc3ncnc(Nc4ccc(OCc5cccc(C(F)(F)F)c5)cc4)c3c2)o1,0.32%,0.1%,0.04%,5.1%,4.66%,3.34%,4.53%,4.47%,8.68%,4.74%
COc1cccc(Nc2nccc(-c3cnn4ncccc34)n2)c1,-2.02%,0.58%,-1.48%,8.12%,40.9%,11.6%,53.6%,5.19%,27.1%,3.06%
CC(C)c1ccc(-c2cc(-c3c[nH]nc3-c3ccccn3)ccn2)cc1,-1.66%,-0.31%,-1.09%,0.16%,0.83%,7.45%,-4.49%,1.97%,-0.35%,1.33%
c1cnn2ncc(-c3ccnc(NCCCN4CCOCC4)n3)c2c1,-3.67%,2.35%,0%,1.83%,4.66%,8.06%,9.01%,5.79%,4.44%,9.87%
Nc1nccc(-c2c(-c3ccc(F)cc3)ncn2C2CCNCC2)n1,5.1% and -0.03%,0.57% and 0.62%,1.73% and 0.57%,0.26% and 2.91%,18% and 2.93%,5.16% and -0.81%,8.44% and 4.4%,-3.54% and 0.6%,-2.15% and 0.23%,-4.18% and 0.25%
Nc1nonc1-c1nc2cnccc2n1C1CC1,-2.58% and -3.16%,0.27% and 0.67%,0.49% and 1.53%,1.54% and 1.55%,1.9% and 1.11%,6.14% and 3.82%,1.6% and 3.39%,4.31% and 2.15%,1.3% and 3.29%,3.18% and 3.84%
CNC(=O)c1sc(-n2cnc3cc(OC)c(OC)cc32)cc1OCc1ccccc1C(F)(F)F,-2.69%,-1.57%,-1.5%,5.33%,1.77%,9.1%,6.49%,4.41%,2.57%,7.72%
CCCNc1cccc(-n2ncc3c(N/N=C/c4ccncc4)ncnc32)c1,-3.91%,-0.44%,1.31%,1.7%,14.1%,5.25%,0.68%,0.62%,3.19%,5.27%

# Reference: ChEMBL document CHEMBL1961873, “Compounds: GSK PKIS; Assays: Nanosyn kinase panel” (2012)
